Hits are enriched below; roughly 3.4% of the tested compounds scored in any of these assays.
FAK inh: FAK (human) kinase inhibition; Q05397; biochemical FAK kinase activity assay; inhibition, %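 (tested at 7 µM)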; 0.84% of 97,000 active; AID 727; in the data active = inhibition above about 19%
LYP inh 2: inhibitors of human LYP (PTPN22) phosphatase; recombinant LYP catalytic domain, DiFMUP fluorescence; inhibition, % at 2 µM; 0.21% of 96,000 active;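 active = inhibition at 2 µM at or above a set limit, the screen mean plus 3 SD, cut at about 24% in these data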
ERa coact inh: blocks coactivator binding to human estrogen receptor alpha. 1.7% of 86,000 active. inhibition, % at 25.6 µM. P03372. AID 629. TR-FRET ER-alpha LBD / SRC-1 peptide, estradiol-bound; in the data active = inhibition above about 50%
Target sequence (P03372 whole entry, looked up, the tested form may be a part): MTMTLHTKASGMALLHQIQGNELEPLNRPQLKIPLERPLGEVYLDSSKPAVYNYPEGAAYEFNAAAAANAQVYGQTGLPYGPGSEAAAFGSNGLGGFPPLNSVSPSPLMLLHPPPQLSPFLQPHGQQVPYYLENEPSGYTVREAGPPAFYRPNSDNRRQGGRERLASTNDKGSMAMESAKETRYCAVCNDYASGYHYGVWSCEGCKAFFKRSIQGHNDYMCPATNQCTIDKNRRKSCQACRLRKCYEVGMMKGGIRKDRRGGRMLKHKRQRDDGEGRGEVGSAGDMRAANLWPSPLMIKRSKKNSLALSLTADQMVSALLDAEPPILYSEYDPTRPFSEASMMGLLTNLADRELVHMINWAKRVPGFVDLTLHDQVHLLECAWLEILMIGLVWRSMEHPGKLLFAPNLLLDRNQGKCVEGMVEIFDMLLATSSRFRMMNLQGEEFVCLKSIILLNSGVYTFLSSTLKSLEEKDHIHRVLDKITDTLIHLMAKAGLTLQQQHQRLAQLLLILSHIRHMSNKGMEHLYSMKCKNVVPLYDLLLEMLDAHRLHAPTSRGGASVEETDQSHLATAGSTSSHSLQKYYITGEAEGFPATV
ERb SRC1 inh: ER-beta (human) coactivator binding inhibition; TR-FRET ER-beta LBD / SRC1-Cy5 peptide binding; receptor agonist-loaded with 1 µM estradiol; Q92731; 1.3% of 86,000 active; inhibition, % at 25.6 µM;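 active = compounds whose percent inhibition of the receptor-coactivator binding signal exceeds about 50% in the single-dose screen, limit read from the data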
PTPN22 act: LYP (human) phosphatase activation. Q9Y2R2. recombinant LYP, DiFMUP fluorescence; 0 = plate median, 100 = signal doubled. activation, % at 2 µM. 0.11% of 96,000 active. AID 697;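 active = activation at 2 µM above a set limit, the mean plus 5 SD, cut at about 37% in these data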
ERa SRC1 pot: enhances coactivator binding to human estrogen receptor alpha | P03372 | TR-FRET ERalpha-LBD/SRC-Cy5 coactivator binding, 2 h; 100 = basal binding, no effect | coactivator binding (% of control), % at 25.6 µM | 1.3% of 86,000 active | AID 639; in the data active = activity above about 200%;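 also: binding measured in presence of low estradiol as agonist stimulus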
Of the large screens only hits and unclear results are named; the others gave an inactive call; [ ] = remark or other dose.

Cc1ccc(-n2c(SCC(=O)Nc3nccs3)nc3c(c2=O)SCC3)cc1	none (no result: FAK inh, LYP inh 2, PTPN22 act)
O=c1oc2c(CN3CCCCC3)c(O)ccc2cc1-c1nc2ccccc2[nH]1	none (no result: FAK inh, LYP inh 2, PTPN22 act)
CCOC(=O)Cc1csc(SCC(=O)Nc2cc(Cl)ccc2Oc2ccccc2)n1	none
COc1cc(/C=N/NC(=O)/C(=C\c2ccc([N+](=O)[O-])cc2)NC(=O)c2ccccc2)cc(OC)c1O	ERa coact inh 53[fluorescence artefact?]
CSc1nc(C)cc(SCC(=O)Nc2ccccc2)n1	none
CC1=NOC(=O)/C1=C/c1ccc(-c2ccc(Cl)cc2)o1	ERa coact inh 64.4[fluorescence artefact?]
Cc1cc(SCC(=O)Nc2ccccc2)nc(C)n1	ERa coact inh 72.3[fluorescence artefact?]
CCCCC(CC)C(=O)NCc1ccccc1OC (configuration not stated)	ERb SRC1 inh 53
COc1ccc(-c2nnc(SCC(=O)c3cc(C)n(Cc4cccs4)c3C)o2)cc1	ERa coact inh 52.4[fluorescence artefact?], ERa SRC1 pot 302.8
Cc1ccccc1Nc1nnc(SCC(=O)NCc2ccco2)s1	ERa coact inh 85[fluorescence artefact?], ERb SRC1 inh 54
O=c1ccc2cc3c([nH]c4ccc(Br)cc43)oc-2c1O	ERa coact inh 72[fluorescence artefact?], ERb SRC1 inh 74[fluorescence artefact?]
CCn1cc(/C=N/NS(=O)(=O)c2ccc(OC)cc2)c(C)n1	none (no result: ERa coact inh, ERb SRC1 inh, ERa SRC1 pot)
CC(=O)c1cccc(NC(=O)C2CCCCC2)c1	ERa SRC1 pot 263
CSC(=NC#N)N1CCN(c2ccc(Cl)cc2)CC1	none (no result: ERa coact inh, ERb SRC1 inh, ERa SRC1 pot)
CO/N=C/NC(=O)c1c(OC)ccnc1Oc1cccc(C(F)(F)F)c1	none (no result: ERa coact inh, ERb SRC1 inh, ERa SRC1 pot)
N#C/C(=C\c1c(N2CCC(C(N)=O)CC2)nc2ccccn2c1=O)S(=O)(=O)c1ccccc1	ERb SRC1 inh 53
O=C(CSc1nnnn1-c1cccc(F)c1)Nc1nc2ccccc2s1	ERa coact inh 55[fluorescence artefact?], ERa SRC1 pot 298
Cc1cc(NC(=O)CSc2nc3c(c(=O)n2CCc2ccccc2)SC(C)C3)no1 (configuration not stated)	ERa coact inh 78.9 (no result: FAK inh, LYP inh 2, PTPN22 act)
CC(C)Cn1c(N)c(C(=O)CSc2nnnn2-c2ccc(Cl)cc2)c(=O)n(C)c1=O	ERa SRC1 pot 327 (no result: FAK inh, LYP inh 2, PTPN22 act)
O=C1C2CC=C(Cl)CC2C(=O)N1CCN1CCOCC1 (configuration not stated)	none
C/C(N)=C(/C#N)C(=O)CSc1nnc(SCc2ccc(Cl)cc2)s1	none
O=C(Nc1cccc(-c2cnc3ccccc3n2)c1)c1ccccc1	none (no result: ERa coact inh, ERb SRC1 inh, ERa SRC1 pot)
O=C(CCCCCN1C(=O)CCC1=O)Nc1ccc(Cl)c(C(F)(F)F)c1	none
O=C(c1ccco1)N1CCN(C(c2ccccc2Cl)c2nnnn2CC2CCCO2)CC1 (configuration not stated)	none
C[N+]1(CC(=O)Nc2ccc(F)cc2)CCN(C(=O)c2ccco2)CC1	none
O=C(CSc1nnc(-c2ccncc2)n1-c1ccccc1)N1CCN(c2ccc(Cl)cc2)CC1	none
O=C(Nc1nc(-c2cc3ccccc3oc2=O)cs1)c1ccco1	ERa SRC1 pot 279.8[fluorescence artefact?] (no result: FAK inh, LYP inh 2, PTPN22 act)
CCN(CC)CCOc1nc(C)nc2c1oc1ccccc12	none
OC1(c2cccc(C(F)(F)F)c2)CCNCC1	ERb SRC1 inh 70[fluorescence artefact?]
COCCNC(=O)CSc1ncnc2sccc12	none
Cc1ccccc1NC(=O)Cn1cnc2c(oc3ccccc32)c1=O	none
Cc1c(CCOC(=O)CC23CC4CC(CC(C4)C2)C3)sc[n+]1Cc1ccccc1	none (no result: ERa coact inh, ERb SRC1 inh, ERa SRC1 pot)
CCOc1ccc(C(=O)Nc2cc(C)c3c(=O)oc4ccccc4c3n2)cc1	ERa SRC1 pot 315[fluorescence artefact?]
CCOC(=O)c1c(Nc2nc(C)c(C(=O)NC)s2)sc(C)c1C	ERa coact inh 68.9
COc1ccc(C2c3c(oc4ccccc4c3=O)C(=O)N2c2ccccn2)cc1OC (configuration not stated)	none (no result: FAK inh, LYP inh 2, PTPN22 act)
CCOC(=O)CSc1nnc(N)s1	none
CCOC(=O)c1ccc(NC(=O)c2c(O)c3ccccc3n(C)c2=O)cc1	ERa coact inh 63 (no result: FAK inh, LYP inh 2, PTPN22 act)
CC1(C)Cc2c(sc3c4nnnn4c4nnnn4c23)CO1	ERa coact inh 79.9 (no result: FAK inh, LYP inh 2, PTPN22 act)
Cn1c(SCC(=O)N2CCCCCC2)nc2c([nH]c3ccccc32)c1=O	none
COc1ccc(N(CC(=O)NCc2ccco2)S(=O)(=O)c2ccc(OC)c(OC)c2)cc1	ERb SRC1 inh 54[fluorescence artefact?] (no result: FAK inh, LYP inh 2, PTPN22 act)
O=C1C2CC=C(Cl)CC2C(=O)N1CCCCCCN1C(=O)C2CC=C(Cl)CC2C1=O (configuration not stated)	ERa coact inh 56
CC(C)Cn1c(N)c(C(=O)CSc2nnnn2C)c(=O)n(C)c1=O	none
CCOc1cc(S(=O)(=O)N2CCC(C(N)=O)CC2)ccc1F	none
CCOCCCNS(=O)(=O)c1ccc(-n2cnnn2)c(OC)c1	none
CSc1nc(N)c(C#N)c(-c2ccc(Cl)cc2)c1C#N	ERa SRC1 pot 254.8[fluorescence artefact?]
Cc1c(C(N)=O)sc2ncn(CC(=O)N3CCC(C)CC3)c(=O)c12	none
O=c1oc2c3c4c(cc2cc1-c1nc2ccccc2[nH]1)CCCN4CCC3	ERa coact inh 94.5[fluorescence artefact?], ERb SRC1 inh 58.3[fluorescence artefact?] (no result: FAK inh, LYP inh 2, PTPN22 act)
CC(C)CNC(=O)c1c(N)n(/N=C/c2ccccn2)c2nc3ccccc3nc12	ERa coact inh 69, ERa SRC1 pot 228[fluorescence artefact?]
O=C(COC(=O)c1cc(S(=O)(=O)N2CCOCC2)ccc1O)NCCc1ccccc1	none
CCc1sc(C(=O)Nc2ccsc2C(=O)OC)cc1Br	ERa SRC1 pot 236.7 (no result: FAK inh, LYP inh 2, PTPN22 act)
CCc1ccc(-c2cc(C(F)(F)F)n3nc(C(=O)Nc4cnn(Cc5ccc(C)cc5)c4)cc3n2)s1	none (no result: ERa coact inh, ERb SRC1 inh, ERa SRC1 pot)
O=C(CSc1nnc(-c2ccc(OC(F)F)cc2)o1)NC(=O)NCc1ccco1	ERa coact inh 67.5, ERb SRC1 inh 53.1
CCCCCCCCC/C(=N\O)c1ccccn1	LYP inh 2 28.3
CCCCN(C)CCNC(=O)c1c[nH]c2ccc(S(=O)(=O)N(CC)CC)cc2c1=O	none
C/C(N)=C(/C#N)C(=O)CSc1nnc(Nc2c(C)cccc2C)s1	ERa coact inh 87[fluorescence artefact?], ERb SRC1 inh 93[fluorescence artefact?] (no result: FAK inh, LYP inh 2, PTPN22 act)
COc1cc2c3nnc(-c4ccc(F)cc4)c-3cn(Cc3cccc(C)c3)c2cc1OC	ERa SRC1 pot 366[fluorescence artefact?]
Cc1ccc(S(=O)(=O)Nc2cc(C(=O)Nc3cc(C)cc(C)c3)ccc2Cl)cc1	none (no result: ERa coact inh, ERb SRC1 inh, ERa SRC1 pot)
COc1cc(C2Nc3cccc4cccc(c34)N2)cc(OC)c1O	ERa coact inh 54[fluorescence artefact?], ERb SRC1 inh 82[fluorescence artefact?]
CCCC(C)C(=O)NCc1ccccc1OC (configuration not stated)	none
Cc1nc2c(c(=O)n1CC1CCCO1)c1nc3ccccc3nc1n2Cc1ccc2c(c1)OCO2 (configuration not stated)	ERa coact inh 68.7[fluorescence artefact?], ERb SRC1 inh 58.2[fluorescence artefact?] (no result: FAK inh, LYP inh 2, PTPN22 act)
Cc1ccc(C(=O)Nc2nc(-c3cccnc3)cs2)o1	ERb SRC1 inh 50.6
O=C(NCc1ccco1)c1cc(-c2ccc3c(c2)OCO3)on1	ERa SRC1 pot 260.5[fluorescence artefact?]
Fc1ccc(/C=N/n2c(-c3cccs3)n[nH]c2=S)cc1	none (no result: ERa coact inh, ERb SRC1 inh, ERa SRC1 pot)
CCCCOC(=O)CSc1nc(N)c(C#N)c(-c2ccc(OCC)cc2)c1C#N	ERa coact inh 51.4[fluorescence artefact?], ERb SRC1 inh 75.8[fluorescence artefact?], ERa SRC1 pot 214.8[fluorescence artefact?]
O=C(Nc1ccccc1N1CCCC1)c1ccco1	none
Cc1ccc(S(=O)(=O)NC2CCCc3ccccc32)cc1C (configuration not stated)	none

From PubChem BioAssay
